# Source: the supplement of paper PMC9801561
# ± gives the standard deviation of the averaged measurements.
# Tests used:
# [1] = test system: Escherichia coli Nissle 1917; assay: area under OmniLog respiration curve over 48 h (OmniLog units x h); higher = more growth / nutrient utilisation; extreme values may be limits of the assay; conditions: incubation: 48 h, 37 °C
# [2] = test system: Escherichia coli Nissle 1917; assay: DuctApe activity index of respiration/growth curve (0 no growth to 9 maximum) (index 0-9); higher = more growth / nutrient utilisation, active = 3 or more; extreme values may be limits of the assay; conditions: incubation: 48 h, 37 °C
# [3] = nutrient role: sole sulfur source (pyruvate carbon)
# [4] = nutrient role: sole nitrogen source (pyruvate carbon)
# [5] = nutrient role: C-Source, carbohydrate
# [6] = nutrient role: C-Source, carboxylic acid
# [7] = nutrient role: sole phosphorus source (pyruvate carbon)
# 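For DuctApe activity index of respiration/growth curve (0 no growth to 9 maximum) in this document: biolog PM4 phosphorus and sulfur plates, tetrazolium violet dye reduction read in the OmniLog every 15 min, kinetic curves scored by DuctApe, each plate run in triplicate.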
smiles,measurement,setting,value
NCCS(=O)O [Hypotaurine],area under OmniLog respiration curve,[1]; [3],7620 ± 90
same,DuctApe activity index,[2]; [3],8 (active)
Nc1cc[nH]c(=O)n1 [Cytosine],area under OmniLog respiration curve,[1]; [4],5890 ± 1100
same,DuctApe activity index,[2]; [4],7 (active)
OC[C@H]1OC(O)[C@H](O)[C@@H](O)[C@H]1O (stereo partly drawn) [D-Galactose],area under OmniLog respiration curve,[1]; [5],7350 ± 520
same,DuctApe activity index,[2]; [5],7.67 (active)
O=C1O[C@H]([C@@H](O)CO)[C@@H](O)[C@@H]1O [L-Galactonic acid-g-Lactone],area under OmniLog respiration curve,[1]; [6],10200 ± 640
same,DuctApe activity index,[2]; [6],9 (active)
OC[C@H](O)C(O)[C@@H](O)CO [L-Arabitol],area under OmniLog respiration curve,[1]; [5],4.72
same,DuctApe activity index,[2]; [5],0 (inactive)
Nc1ccn([C@@H]2O[C@H](COP(=O)(O)O)[C@@H](O)[C@H]2O)c(=O)n1 [Cytidine 5`-Monophosphate],area under OmniLog respiration curve,[1]; [7],8880 ± 960
same,DuctApe activity index,[2]; [7],8.67 (active)
O=C(O)[C@H](O)[C@@H](O)[C@H](O)[C@H](O)COP(=O)(O)O [6-Phospho-Gluconic acid],area under OmniLog respiration curve,[1]; [7],9360 ± 510
same,DuctApe activity index,[2]; [7],9 (active)
CCC(N)C(=O)O (racemic) [DL-a-Amino-N-Butyric acid],area under OmniLog respiration curve,[1]; [4],6040 ± 1200
same,DuctApe activity index,[2]; [4],7 (active)
C[C@H](CCC(=O)NCCS(=O)(=O)O)[C@H]1CC[C@H]2[C@@H]3[C@H](O)C[C@@H]4C[C@H](O)CC[C@]4(C)[C@H]3C[C@H](O)[C@]12C [Taurocholic acid],area under OmniLog respiration curve,[1]; [3],2500 ± 890
same,DuctApe activity index,[2]; [3],4 (active)
CCC(C)N (stereo unspecified) [sec-Butylamine],area under OmniLog respiration curve,"[1]; nutrient role: C-Source, amine",5.72 ± 1.7
same,DuctApe activity index,"[2]; nutrient role: C-Source, amine",0 (inactive)
Cc1cn([C@H]2C[C@H](OP(=O)(O)O)[C@@H](CO)O2)c(=O)[nH]c1=O [Thymidine 3`-Monophosphate],area under OmniLog respiration curve,[1]; [7],8940 ± 450
same,DuctApe activity index,[2]; [7],8.67 (active)
CO[C@H]1O[C@H](CO)[C@@H](O)[C@H](O)[C@H]1O [a-Methyl-D-Glucoside],area under OmniLog respiration curve,[1]; [5],4.72
same,DuctApe activity index,[2]; [5],0 (inactive)
Nc1[nH]cnc2ncnc1-2 [Adenine],area under OmniLog respiration curve,[1]; [4],5810 ± 860
same,DuctApe activity index,[2]; [4],6.67 (active)
Oc1nc(O)c2nc(O)[nH]c2n1 [Uric acid],area under OmniLog respiration curve,[1]; [4],986 ± 490
same,DuctApe activity index,[2]; [4],2.33 (inactive)
O=C(O)C(CO)OP(=O)(O)O [D-2-Phospho-Glyceric acid],area under OmniLog respiration curve,[1]; [7],9640 ± 700
same,DuctApe activity index,[2]; [7],9 (active)
O=C(O)[C@H]1OC(O)[C@H](O)[C@@H](O)[C@@H]1O (stereo partly drawn) [D-Glucuronic acid],area under OmniLog respiration curve,[1]; [6],10000 ± 950
same,DuctApe activity index,[2]; [6],9 (active)
CCC(=O)O [Propionic acid],area under OmniLog respiration curve,[1]; [6],7450 ± 300
same,DuctApe activity index,[2]; [6],8 (active)
O=C[C@H](O)[C@@H](O)[C@H](O)[C@H](O)CO[C@@H]1O[C@H](CO)[C@@H](O)[C@H](O)[C@H]1O [Gentiobiose],area under OmniLog respiration curve,[1]; [5],475 ± 820
same,DuctApe activity index,[2]; [5],1 (inactive)
O=c1ccn([C@@H]2O[C@H](CO)[C@@H](O)[C@H]2OP(=O)(O)O)c(=O)[nH]1 [Uridine 2`-Monophosphate],area under OmniLog respiration curve,[1]; [7],6560 ± 4400
same,DuctApe activity index,[2]; [7],7 (active)
O=C(O)C(O)C(O)C(=O)O (stereo unspecified) [m-Tartaric acid],area under OmniLog respiration curve,[1]; [6],4.72
same,DuctApe activity index,[2]; [6],0 (inactive)
O=P(O)(O)OC[C@H]1OC(O)C[C@@H](O)[C@@H]1O (stereo partly drawn) [2-Deoxy-D-Glucose 6-Phosphate],area under OmniLog respiration curve,[1]; [7],4.72
same,DuctApe activity index,[2]; [7],0 (inactive)
CS(=O)(=O)CC[C@H](N)C(=O)O [L-Methionine Sulfone],area under OmniLog respiration curve,[1]; [3],31.6 ± 21
same,DuctApe activity index,[2]; [3],0 (inactive)
Nc1nc2c(ncn2[C@@H]2O[C@H](CO)[C@@H](O)[C@H]2O)c(=O)[nH]1 [Guanosine],area under OmniLog respiration curve,[1]; [4],442 ± 580
same,DuctApe activity index,[2]; [4],0.333 (inactive)
CCCCN [N-Butylamine],area under OmniLog respiration curve,[1]; [4],5.65 ± 1.6
same,DuctApe activity index,[2]; [4],0 (inactive)
OCC1OC(O)(CO)C(O)C1O [D-Fructose],area under OmniLog respiration curve,[1]; [5],8740 ± 720
same,DuctApe activity index,[2]; [5],8.67 (active)
O=C(CO)[C@@H](O)[C@H](O)[C@H](O)CO[C@H]1O[C@H](CO)[C@@H](O)[C@H](O)[C@H]1O [Palatinose],area under OmniLog respiration curve,[1]; [5],174 ± 160
same,DuctApe activity index,[2]; [5],0 (inactive)
O=CC(=O)O [Glyoxylic acid],area under OmniLog respiration curve,[1]; [6],5490 ± 480
same,DuctApe activity index,[2]; [6],7 (active)
OC[C@@H](O)[C@@H](O)[C@H](O)[C@H](O)CO [D-Mannitol],area under OmniLog respiration curve,[1]; [5],7850 ± 650
same,DuctApe activity index,[2]; [5],7.67 (active)
CC(=O)CC(=O)O [Acetoacetic acid],area under OmniLog respiration curve,[1]; [6],784 ± 630
same,DuctApe activity index,[2]; [6],0 (inactive)
OC[C@H]1O[C@H](O[C@H]2[C@H](O)[C@@H](O)[C@H](O)O[C@@H]2CO)[C@H](O)[C@@H](O)[C@@H]1O [Maltose],area under OmniLog respiration curve,[1]; [5],7970 ± 810
same,DuctApe activity index,[2]; [5],7.67 (active)
C=C(CC(=O)O)C(=O)O [Itaconic acid],area under OmniLog respiration curve,[1]; [6],4.72
same,DuctApe activity index,[2]; [6],0 (inactive)
CO[C@H]1O[C@H](CO)[C@H](O)[C@H](O)[C@H]1O [a-Methyl-D-Galactoside],area under OmniLog respiration curve,[1]; [5],8070 ± 460
same,DuctApe activity index,[2]; [5],8 (active)
NC(Cc1ccc(OP(=O)(O)O)cc1)C(=O)O (stereo in doubt) [O-Phospho-D-Tyrosine],area under OmniLog respiration curve,[1]; [7],9640 ± 360
same,DuctApe activity index,[2]; [7],9 (active)
